Data published in PubChem BioAssay (NCATS).
Records with an inconclusive call do not appear. Entries that show only a call come without a potency. Calls of active or inactive are those of the source. Calls follow the shape of the dose curve; as a rule, active = well fitted curve in the direction sought with a large enough effect; inconclusive = small, poorly fitted or top-dose-only effect, or another doubt; inactive = no such curve, though single readings can be large; an effect the other way counts as inactive or inconclusive.

Legend:
[1] = system: Zika virus NS2B-NS3 protease (linked construct); test: Primary screen NINDS Rhodamine qHTS for Zika virus inhibitors (AID 1347160); also: nearly all actives have a fitted effect of over 55% in size
How it was run: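 Rhodamine110-peptide cleavage (1.5 µM substrate) by 25 nM linked NS2B-NS3 enzyme at pH 8.0 (Tris, Tween 20), after 15 min RT preincubation with compounds; 15-min fluorescence change normalized to controls and Hill-fitted.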

[2] = system: Nanoluciferase (engineered Oplophorus gracilirostris luciferase); test: Primary Nanoluciferase (NLuc) qHTS assay for identification of artifact compounds. (AID 1845222); also: potency is read from the fitted curve at half-maximal effect
How it was run: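 S16 cell supernatant NLuc, 1:55; cpds qHTS; 15 min RT dark; Nano-Glo substrate 1:100, 5 min; luminescence; Hill fit of % inhibition.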

[3] = system: C33A; test: Primary qHTS to identify gynecologic anti-cancer compounds using libraries of approved drugs and bioactive compounds (AID 1345084); conditions: Gynecologic cancer cell panel viability, ATPlite luminescence, 48 h; series mostly up to 57.5 µM; also: nearly all actives have a fitted effect of over 55% in size; also: potency is read from the fitted curve at half-maximal effect
How it was run: (§1)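 Five-concentration response, 48 h; readout is ATP-driven luciferase luminescence.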

[4] = system: CASKI; test: as above; conditions: Gynecologic cancer cell panel viability, ATPlite luminescence, 48 h; series mostly up to 57.5 µM
How it was run: as §1

[5] = system: Es-2; test: as above; conditions: Gynecologic cancer cell panel viability, ATPlite luminescence, 48 h; series mostly up to 57.5 µM
How it was run: as §1

[6] = system: HeLa; test: as above; conditions: Gynecologic cancer cell panel viability, ATPlite luminescence, 48 h; series mostly up to 57.5 µM
How it was run: as §1

[7] = system: Hek293T; test: as above; conditions: Gynecologic cancer cell panel viability, ATPlite luminescence, 48 h, control line for the selectivity index; series mostly up to 57.5 µM
How it was run: as §1

[8] = system: OV90; test: as above; conditions: Gynecologic cancer cell panel viability, ATPlite luminescence, 48 h; series mostly up to 57.5 µM
How it was run: as §1

[9] = system: Tov-21-G; test: as above; conditions: Gynecologic cancer cell panel viability, ATPlite luminescence, 48 h; series mostly up to 57.5 µM
How it was run: as §1

[10] = system: Tov112D; test: as above; conditions: Gynecologic cancer cell panel viability, ATPlite luminescence, 48 h; series mostly up to 57.5 µM
How it was run: as §1

[11] = target: Calcium and integrin-binding protein 1 (Homo sapiens) (UniProt Q99828); test: Primary qHTS for Identification of Calcium Integrin Binding Protein 1 (CIB1) Competitor (AID 1508620);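 also: GST tagged CIB1 binding a fluorescein labelled alphaIIb integrin peptide tracer; top concentration of the series differs between compounds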
How it was run: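 Fluorescence polarization competition: GST-tagged CIB1 (1 uM final) preincubated with compound 15 min at room temperature, then FITC-labelled alphaIIb peptide (100 nM final) added. After 15 min at room temperature, polarization read at Ex 480/Em 540.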

[12] = Primary qHTS for inhibitors of nuclear receptor binding SET domain protein 2 (NSD2) in an isogenic RCH-ACV NSD2 p.E1099K mutant (9B) (AID 1645876); also: nearly all actives have a fitted effect of over 70% in size; also: potency is read from the fitted curve at half-maximal effect
[13] = Primary qHTS for inhibitors of nuclear receptor binding SET domain protein 2 (NSD2) in an RCH-ACV wild type WT cells (2C) (AID 1645877); also: nearly all actives have a fitted effect of over 70% in size; also: potency is read from the fitted curve at half-maximal effect
[14] = target: Phospholipid hydroperoxide glutathione peroxidase GPX4 (Homo sapiens) (UniProt P36969); test: Primary qHTS Assay for Inhibitors of Recombinant Selenoprotein Glutathione Peroxidase 4 (GPX4) (AID 1845192); conditions: outcome: dose series up to 50 µM unless noted; also: nearly all actives have a fitted effect of over 65% in size
How it was run: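 Steps: GPX4 plus compound, 30 min RT; add GR/GSH/NADPH master mix; start with cumene hydroperoxide; read 340/450 nm fluorescence at 0 and 15 min. Finals were 200 nM GPX4, 1 mM GSH, 0.5 mM CHP, 0.5 mM NADPH, 100 nM GR.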

[15] = target: Luciferin 4-monooxygenase (Photinus pyralis) (UniProt P08659); test: Primary firefly luciferase (FLuc) qHTS assay for identification of artifact compounds. (AID 1845220); also: nearly all actives have a fitted effect of over 60% in size
How it was run: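 Enzymatic FLuc inhibition assay: compounds pre-exposed to luciferin/ATP (10 uM each) for 15 min, then purified P. pyralis enzyme at 10 nM added. Read-out: luminescence at 5 min.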

[16] = system: JEG-3; test: Primary qHTS to identify gynecologic anti-cancer compounds using libraries of approved drugs and bioactive compounds (AID 1345084); conditions: Gynecologic cancer cell panel viability, ATPlite luminescence, 48 h; series mostly up to 57.5 µM; also: nearly all actives have a fitted effect of over 55% in size; also: potency is read from the fitted curve at half-maximal effect
How it was run: as §1

[17] = system: Zika virus NS2B-NS3 protease (unlinked complex); test: Primary screen GU Rhodamine qHTS for Zika virus inhibitors: Unlinked NS2B-NS3 protease assay (AID 1347159); also: nearly all actives have a fitted effect of over 60% in size
How it was run: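 Percent inhibition came from the 15-min rise in Rhodamine110 fluorescence (1.5 microM substrate, ~15% conversion), normalized to no-inhibitor and no-enzyme wells and Hill-fitted. Unlinked protease, 25 nM, pH 8.0 Tris buffer; compounds up to 114 microM, 15-min preincubation.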

[18] = target: Glutathione peroxidase 1 (Homo sapiens) (UniProt P07203); test: Primary qHTS Assay for Inhibitors of Recombinant Selenoprotein Glutathione Peroxidase 1 (GPX1) (AID 1845191); also: nearly all actives have a fitted effect of over 65% in size
How it was run: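 GR-coupled readout: NADPH consumption tracked by fluorescence, ex 340/em 450 nm, at t=0 and after 15 min at RT. Final mix 10 nM GPX1, 1 mM GSH, 0.5 mM CHP, 0.5 mM NADPH, 100 nM GR, 0.01% BSA, following 30 min enzyme–compound preincubation.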

[19] = P-glycoprotein substrates identified in KB-8-5-11 adenocarcinoma cell line, qHTS therapeutic library screen (AID 1346987); also: potency is read from the fitted curve at half-maximal effect; nearly all actives have a fitted effect of over 65% in size
How it was run: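 Human cervical adenocarcinoma KB-8-5-11 cells, selected in colchicine to over-express P-gp and assayed without it, were exposed for 72 h to titrated compounds. An ATP-based luminescent viability signal gave AC50.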

Sequence of Glutathione peroxidase 1 (Homo sapiens) (P07203 whole entry, looked up): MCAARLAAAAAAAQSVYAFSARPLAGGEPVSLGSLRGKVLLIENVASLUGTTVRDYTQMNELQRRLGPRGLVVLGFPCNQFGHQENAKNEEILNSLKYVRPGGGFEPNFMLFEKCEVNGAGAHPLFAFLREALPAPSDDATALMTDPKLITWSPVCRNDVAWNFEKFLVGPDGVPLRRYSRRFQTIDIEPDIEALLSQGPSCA
Sequence of Calcium and integrin-binding protein 1 (Homo sapiens) (Q99828 whole entry, looked up): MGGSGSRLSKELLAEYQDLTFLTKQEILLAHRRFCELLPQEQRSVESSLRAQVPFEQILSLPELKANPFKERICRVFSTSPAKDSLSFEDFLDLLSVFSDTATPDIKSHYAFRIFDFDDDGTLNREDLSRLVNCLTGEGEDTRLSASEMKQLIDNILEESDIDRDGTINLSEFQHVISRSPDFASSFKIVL
Sequence of Phospholipid hydroperoxide glutathione peroxidase GPX4 (Homo sapiens) (P36969 whole entry, looked up): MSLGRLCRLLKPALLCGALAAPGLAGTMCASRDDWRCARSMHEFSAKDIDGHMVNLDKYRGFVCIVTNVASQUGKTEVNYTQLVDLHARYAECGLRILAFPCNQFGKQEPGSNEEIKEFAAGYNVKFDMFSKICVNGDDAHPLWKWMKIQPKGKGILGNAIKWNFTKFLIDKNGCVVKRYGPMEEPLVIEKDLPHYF

Row | Structure (SMILES) | Potency [1] | Potency [2] | Potency [3] | Potency [4] | Potency [5] | Potency [6] | Potency [7] | Potency [8] | Potency [9] | Potency [10] | outcome [11] | Potency [12] | Potency [13] | Potency [14] | Potency [15] | Potency [16] | Potency [17] | Potency [18] | Potency [19]
1 | COc1ccc(-c2c(C)c(C(=O)NN3CCCCC3)nn2-c2ccc(Cl)cc2Cl)cc1 | inactive | inactive | inactive | inactive | inactive | inactive | inactive | inactive | inactive | inactive |  |  |  |  |  |  |  |  | 
2 | CC[C@H](C)[C@H]1O[C@]2(CC[C@@H]1C)C[C@@H]1C[C@@H](C/C=C(\C)[C@@H](O[C@H]3C[C@H](OC)[C@@H](O[C@H]4C[C@H](OC)[C@@H](O)[C@H](C)O4)[C@H](C)O3)[C@@H](C)/C=C/C=C3\CO[C@@H]4[C@H](O)C(C)=C[C@@H](C(=O)O1)[C@]34O)O2 | inactive | inactive | inactive | inactive | inactive | inactive |  | inactive | inactive | inactive | inactive | 20.5 µM (active) | 9.16 µM (active) | inactive | inactive | inactive |  |  | 
3 | CN([C@H]1c2cc(OCCCC(F)(F)F)ccc2OC(C)(C)[C@@H]1O)S(C)(=O)=O | inactive | inactive | inactive | inactive | inactive | inactive | inactive | inactive | inactive | inactive |  |  |  |  | inactive | inactive | inactive |  | 
4 | COc1cc(-c2cc(-c3cccc(O)c3)cnc2N)cc(OC)c1OC | inactive | inactive | inactive | inactive | inactive | inactive | inactive | inactive |  |  | inactive | 10.3 µM (active) | 12.9 µM (active) |  | inactive | inactive | inactive | inactive | 
5 | CCCCc1nc(C)c(CC(=S)N(C)C)c(=O)n1Cc1ccc(-c2ccccc2-c2nn[nH]n2)cc1 | inactive | 16.9 µM (active) | inactive | inactive | inactive | inactive | inactive | inactive | inactive | inactive | inactive | inactive | inactive | inactive |  | inactive |  |  | 
6 | COc1ccc(-c2nc(-c3cc(C(F)(F)F)cc(C(F)(F)F)c3)n(Cc3ccc(C(N)=O)cc3)c2-c2ccc(OC)cc2)cc1 |  | inactive | inactive | inactive | inactive | inactive |  | inactive | inactive | inactive | inactive | inactive | inactive | inactive |  | inactive | inactive | inactive | 
7 | Cc1cc(C)c(NC(=O)N(Cc2ccc3c(c2)Cc2ccccc2-3)C2CCCCCC2)c(C)c1 | inactive | inactive | inactive | inactive | inactive | inactive | inactive | inactive | inactive | inactive | inactive | inactive | inactive | inactive | inactive | inactive |  | inactive | 
8 | C=C1C(=O)O[C@@H]2C[C@@H](C)[C@]34C[C@]5(C(=O)O[C@H]6CC(C)=C([C@H](C)CCCO)[C@H](OC(=O)C(C)CC)[C@H]65)[C@@H](C(C)=C3C[C@@H]12)[C@H]4OC(C)=O (stereo not given in full) | inactive | inactive | inactive | inactive | inactive | inactive |  | inactive |  | inactive | inactive | 2.16 µM (active) | 1.53 µM (active) | inactive |  | inactive | inactive | inactive | 5.44 µM (active)
9 | C=C1C(=O)O[C@@H]2/C=C(/C)CC3C=C(C[C@H](OC(=O)/C(C)=C\C)[C@@H]12)C(=O)O3 (stereo not given in full) | inactive | inactive | inactive | inactive | inactive | inactive |  | inactive | inactive | inactive | inactive | 16 µM (active) | 3.58 µM (active) | inactive | inactive | inactive | inactive | inactive | 
10 | COc1ccc2c(c1)CN(C(=O)CCN1CCC(Cc3ccccc3)CC1)CCS2 | inactive | inactive | inactive | inactive | inactive | inactive | inactive | 6.31 µM (active) | inactive | inactive | inactive | 11.2 µM (active) | 10 µM (active) | inactive |  | inactive | inactive | inactive | 6.32 µM (active)
11 | CNc1cc(OC)c(C(=O)N[C@@H]2CCN(Cc3ccccc3)[C@@H]2C)cc1Cl | inactive | inactive | inactive | inactive | inactive | inactive | inactive |  | inactive | inactive | inactive | 20.5 µM (active) |  | inactive |  | inactive | inactive |  | 
12 | CCOC(=O)CCC(=O)O[C@H]1[C@H](O[C@@H]2[C@@H](C)[C@H](O[C@H]3C[C@@](C)(OC)[C@@H](O)[C@H](C)O3)[C@@H](C)C(=O)O[C@H](CC)[C@@](C)(O)[C@H](O)[C@@H](C)C(=O)[C@H](C)CC2(C)O)O[C@H](C)C[C@@H]1N(C)C (stereo not given in full) | inactive | inactive | inactive | inactive | inactive | inactive | inactive | inactive | inactive | inactive | inactive | inactive | inactive | inactive |  | inactive | inactive | inactive | 
13 | CC(C)n1cnc2c(Nc3cccc(Cl)c3)nc(NCCO)nc21 | inactive | inactive | inactive | inactive | inactive | inactive | inactive | inactive |  | inactive | inactive | 11.5 µM (active) | 8.17 µM (active) | inactive | inactive | inactive | inactive | inactive | 14.6 µM (active)
